Source: the supplement of paper PMC6992640
± gives the standard deviation of the averaged measurements.

Experiments:
Assay in all cases: cell viability (% of vehicle); higher = less cytotoxic
Conditions in all cases: 10 µM; 72 h
HCI01 = test system: HCI01 (cells of a triple-negative basal-like breast cancer xenograft)
HCI03 = test system: HCI03 (cells of an ER-positive luminal breast cancer xenograft)
HCI09 = test system: HCI09 (cells of a triple-negative luminal androgen receptor type breast cancer xenograft)
HCI11 = test system: HCI11 (cells of an ER-positive luminal breast cancer xenograft)
HCI13 = test system: HCI13 (cells of an ER-positive luminal breast cancer xenograft)
HCI16 = test system: HCI16 (cells of a triple-negative basal-like breast cancer xenograft)
UCD52 = test system: UCD52 (cells of a triple-negative basal-like breast cancer xenograft)
WHIM2 = test system: WHIM2 (cells of a triple-negative basal-like breast cancer xenograft)
WHIM30 = test system: WHIM30 (cells of a triple-negative basal-like breast cancer xenograft)
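Note: PDX cells carrying CMV promoter-driven luciferase, viability read as total photon flux per second by IVIS imaging following D-luciferin, vehicle control 0.1% DMSO.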

Row | SMILES | cell viability (HCI01) | cell viability (HCI03) | cell viability (HCI09) | cell viability (HCI11) | cell viability (HCI13) | cell viability (HCI16) | cell viability (UCD52) | cell viability (WHIM2) | cell viability (WHIM30)
1 | CCOC(=O)c1ccc(N)cc1 [Benzocaine] | 144 ± 13 | 87.2 | 115 ± 14 | 117 | 79.8 ± 1.6 | 134 | 117 ± 8.3 | 142 ± 12 | 140 ± 10
2 | OCC1OC(OC2(CCl)OC(CCl)C(O)C2O)C(O)C(O)C1Cl (stereo not drawn) [Sucralose] | 112 ± 2.4 | 128 | 91.4 ± 5.3 | 89.1 | 70 ± 4.5 | 140 | 70.9 ± 6.8 | 124 ± 30 | 110 ± 7.1
3 | Nc1ccc(O)c(C(=O)O)c1 [Mesalamine] | 110 ± 2.2 | 125 | 116 ± 8.1 | 103 | 130 ± 15 | 125 | 105 ± 2.3 | 92 ± 2.1 | 155 ± 27
4 | CC(=O)[C@@]1(O)CC[C@H]2[C@@H]3CCC4=CC(=O)CCC4=C3[C@@H](c3ccc(N(C)C)cc3)C[C@@]21C [Ulipristal] | 70.8 ± 48 | 147 | 36.6 ± 13 | 82.9 | 113 ± 3.3 | 118 | 93.5 ± 11 | 87.8 ± 10 | 142 ± 1.3
5 | CCCC1CC(C(=O)NC(C(C)Cl)C2OC(SC)C(O)C(O)C2O)N(C)C1 (stereo not drawn) [Clindamycin] | 142 ± 42 | 124 | 83 ± 23 | 106 | 76.4 ± 12 | 122 | 96.8 ± 12 | 117 ± 13 | 116 ± 7.1
6 | COc1cc2c(cc1OC)C(=O)C(CC1CCN(Cc3ccccc3)CC1)C2.Cl (stereo not drawn) [Donepezil HCl] | 137 ± 8.8 | 89.9 | 113 ± 5 | 106 | 152.6 ± 0.61 | 147 | 66.1 ± 6.9 | 86.1 ± 4 | 107 ± 14
7 | CCCc1nc(C)c2c(=O)nc(-c3cc(S(=O)(=O)N4CCN(CC)CC4)ccc3OCC)[nH]n12 [Vardenafil] | 98.2 ± 24 | 169 | 113 ± 14 | 97.3 | 102 ± 5.5 | 127 | 109 ± 12 | 97.77 ± 0.38 | 107 ± 1.9
8 | C=CC(=O)Nc1cccc(Nc2nc(Nc3ccc(N4CCN(C(C)=O)CC4)cc3OC)ncc2C(F)(F)F)c1 | 103 ± 4.6 | 99.9 | 63.8 ± 0.93 | 94 | 88.2 ± 3.4 | 73.3 | 64.7 ± 17 | 66.7 ± 2.6 | 99.6 ± 16
9 | Cc1cc2c(s1)=Nc1ccccc1NC=2N1CCN(C)CC1 [Olanzapine] | 90.18 ± 0.87 | 107 | 105 ± 2.8 | 88.7 | 88.6 ± 14 | 112 | 87.7 ± 4.5 | 90.9 ± 8.5 | 107 ± 16
10 | CC(Cc1ccc(O)c(O)c1)(NN)C(=O)O (stereo not drawn) [Carbidopa] | 116 ± 20 | 122 | 121 ± 20 | 79.8 | 119 ± 14 | 149 | 124 ± 9.1 | 81.6 ± 11 | 126 ± 6.2
11 | Cl.O=C1OC(CN2CCOCC2)CN1N=Cc1ccc([N+](=O)[O-])o1 (stereo not drawn) [Furaltadone HCl] | 75.8 ± 23 | 153 | 46.7 ± 22 | 63.7 | 94.2 ± 14 | 97 | 135 ± 13 | 42.7 ± 10 | 96 ± 4.8
12 | O=C1CCC(C(=O)N2CSCC2C(=O)O)N1 (stereo not drawn) [Pidotimod] | 93.1 ± 30 | 137 | 96.2 ± 5.1 | 96.7 | 132 ± 3.4 | 108 | 98.5 ± 9.8 | 90 ± 22 | 122 ± 2.3
13 | Clc1ccc(C(Cn2ccnc2)OCc2csc3c(Cl)cccc23)c(Cl)c1.O=[N+]([O-])O (stereo not drawn) [Sertaconazole nitrate] | 113 ± 34 | 85.1 | 53.6 ± 39 | 103 | 44.6 ± 5.4 | 103 | 107 ± 58 | 150 ± 36 | 123 ± 12
14 | Cl.O=C1c2cccc3c2C(CCC3)CN1C1CN2CCC1CC2 (stereo not drawn) [Palonosetron HCl] | 86 ± 15 | 87.8 | 118 ± 38 | 94.8 | 100 ± 12 | 111 | 76.3 ± 4.4 | 82.6 ± 5.7 | 104 ± 8.2
15 | COc1cc2nc(N3CCN(C(=O)C4CCCO4)CC3)nc(N)c2cc1OC.Cl.O.O (stereo not drawn) [Terazosin HCl] | 137 ± 8 | 116 | 110 ± 19 | 101 | 104 ± 2 | 123 | 85.8 ± 15 | 113 ± 5.9 | 114 ± 12
16 | CCCCN1CCCCC1C(=O)Nc1c(C)cccc1C.Cl (stereo not drawn) [Levobupivacaine HCl] | 109 ± 22 | 101 | 117 ± 29 | 106 | 121 ± 14 | 141 | 107 ± 4.1 | 96.2 ± 3 | 163 ± 5.2
17 | CC#CCn1c(N2CCCC(N)C2)nc2c1c(=O)n(Cc1nc(C)c3ccccc3n1)c(=O)n2C (stereo not drawn) [Linagliptin (BI-1356)] | 160 ± 22 | 108 | 95.4 ± 7.2 | 142 | 105 ± 6.1 | 179 | 136 ± 2.3 | 111 ± 1.3 | 167 ± 7.3
18 | CC(=O)Oc1ccccc1C(=O)O [Aspirin (Acetylsalicylic acid)] | 174 ± 16 | 107 | 98.5 ± 3.8 | 136 | 148 ± 30 | 151 | 142 ± 13 | 101 ± 16 | 160 ± 23
19 | CC(C)OC(=O)OCOP(=O)(COC(C)Cn1cnc2c(N)ncnc21)OCOC(=O)OC(C)C.O=C(O)C=CC(=O)O (stereo not drawn) [Tenofovir Disoproxil Fumarate] | 106 ± 2.7 | 130 | 94.5 ± 7.6 | 97 | 51.9 ± 9.2 | 105 | 106 ± 12 | 118 ± 28 | 136 ± 10

Row | SMILES | cell viability (HCI01) | cell viability (HCI03) | cell viability (HCI09) | cell viability (HCI11) | cell viability (HCI13) | cell viability (HCI16) | cell viability (UCD52) | cell viability (WHIM2) | cell viability (WHIM30)
20 | O=C(O)c1cccnc1Nc1cccc(C(F)(F)F)c1 [Niflumic acid] | 135 ± 48 | 149 | 58.9 ± 21 | 68.8 | 125 ± 2.6 | 130 | 75.3 ± 5.3 | 105 ± 14 | 122 ± 2
21 | CCCCC1=NC2(CCCC2)C(=O)N1Cc1ccc(-c2ccccc2-c2nn[nH]n2)cc1 [Irbesartan] | 86.3 ± 2 | 105 | 94.6 ± 3.9 | 91.8 | 114 ± 2.4 | 107 | 103 ± 5.5 | 105 ± 4.9 | 82.7 ± 24
22 | NCC1CCC(C(=O)O)CC1 (stereo not drawn) [Tranexamic Acid] | 118 ± 7.2 | 116 | 94.6 ± 25 | 111 | 74.8 ± 0.96 | 102 | 92.2 ± 5 | 124 ± 17 | 111 ± 16
23 | O=NN(CCCl)C(=O)NC1CCCCC1 [Lomustine] | 94.4 ± 38 | 115 | 93.2 ± 13 | 95.2 | 83.2 ± 8.6 | 146 | 80.2 ± 12 | 91.3 ± 13 | 125 ± 10
24 | CC(=O)OCC(CCn1cnc2cnc(N)nc21)COC(C)=O [Famciclovir] | 112 ± 17 | 114 | 93.4 ± 4.1 | 96.3 | 123 ± 7.6 | 136 | 85.3 ± 8.4 | 106 ± 7.2 | 114 ± 2.1
25 | CN(C)C(=N)N=C(N)N.Cl [Metformin HCl] | 100 ± 14 | 123 | 92.5 ± 13 | 86.2 | 102 ± 6.9 | 117 | 82.2 ± 4.7 | 91.7 ± 3.1 | 136 ± 14
26 | C[N+](C)(C)CC(O)CC(=O)O.[Cl-] (racemic) [DL-Carnitine HCl] | 111 ± 35 | 112 | 120 ± 37 | 101 | 113 ± 5.4 | 147 | 102 ± 13 | 114 ± 25 | 132 ± 11
27 | CC1=NN(c2ccccc2)C(=O)C1 [Edaravone] | 80.8 ± 11 | 108 | 91.7 ± 13 | 100 | 99.37 ± 0.89 | 113 | 87.9 ± 16 | 83.1 ± 24 | 130 ± 10
28 | Cc1nnc(C(=O)NC(C)(C)c2nc(C(=O)NCc3ccc(F)cc3)c(O)c(=O)n2C)o1 [Raltegravir (MK-0518)] | 126 ± 2 | 134 | 97 ± 18 | 116 | 93.4 ± 11 | 118 | 119 ± 20 | 116 ± 15 | 136 ± 7.5
29 | CC[N+](CC)(CC)CCOc1cccc(OCC[N+](CC)(CC)CC)c1OCC[N+](CC)(CC)CC.[I-].[I-].[I-] [Gallamine Triethiodide] | 107 ± 9.8 | 118 | 94.6 ± 20 | 88.1 | 107 ± 8.3 | 92.6 | 98 ± 6.3 | 118 ± 6.2 | 79.5 ± 6.1
30 | CCOc1cc(N)c(Cl)cc1C(=O)NCC1CN(Cc2ccc(F)cc2)CCO1.O=C(O)CC(O)(CC(=O)O)C(=O)O (stereo not drawn) [Mosapride Citrate] | 138 ± 14 | 110 | 83.1 ± 9.6 | 116 | 103 ± 23 | 118 | 106 ± 2.8 | 82.6 ± 16 | 136 ± 5.5
31 | CC12CCC3c4ccc(O)cc4CCC3C1CCC2OC(=O)CCC1CCCC1 (stereo not drawn) [Estradiol Cypionate] | 168 ± 2.2 | 101 | 96.6 ± 4.5 | 93.1 | 180 ± 16 | 147 | 92 ± 6.5 | 110 ± 10 | 130 ± 12
32 | N#CC1CCCN1C(=O)CNC12CC3CC(CC(O)(C3)C1)C2 (stereo not drawn) [Vildagliptin (LAF-237)] | 118.9 ± 0.29 | 125 | 88.7 ± 16 | 126 | 96.1 ± 17 | 114 | 121 ± 12 | 112 ± 1.5 | 141 ± 20
33 | Cc1ccc(C(=O)C(C)CN2CCCCC2)cc1.Cl (stereo not drawn) [Tolperisone HCl] | 118 ± 20 | 118 | 101 ± 3.6 | 92.5 | 47.8 ± 8.8 | 109 | 92.3 ± 8.6 | 130 ± 6.4 | 110 ± 3.9
34 | CNCC(O)c1ccc(O)c(O)c1.O=C(O)C(O)C(O)C(=O)O (stereo not drawn) [Epinephrine Bitartrate] | 90.1 ± 26 | 96.3 | 89 ± 23 | 90.8 | 71.7 ± 3.3 | 96.7 | 100 ± 8.4 | 67.4 ± 26 | 110.2 ± 1.1
35 | CCNC(=O)CCCC=CCC1C(O)CC(O)C1C=CC(O)CCc1ccccc1 (stereo not drawn) [Bimatoprost] | 80.9 ± 64 | 154 | 91.9 ± 22 | 97.5 | 118 ± 6.7 | 144 | 86.2 ± 4.6 | 98.4 ± 23 | 148 ± 9.5
36 | CC(N)(Cc1ccc(O)c(O)c1)C(=O)O (stereo not drawn) [Methyldopa] | 95.3 ± 9.9 | 96.8 | 95.5 ± 7.2 | 63.1 | 126 ± 11 | 127 | 91.1 ± 2.8 | 112 ± 1.3 | 96.2 ± 3.6
37 | CCOC(=O)C1=C[C@]2(CC)CCCN3CCc4c(n1c1ccccc41)[C@@H]32 [Vinpocetine] | 107 ± 21 | 108 | 94.4 ± 14 | 106 | 88.5 ± 11 | 112 | 110 ± 9 | 93.4 ± 7.8 | 125 ± 11
